Rows were chosen to be rich in hits. Some 9% of all compounds tested hit in one or more screens of this group.
Lamin A splicing = qHTS Assay for Modulators of Lamin A Splicing. HeLa LMNA splicing GFP/RFP minigene ratio, 48 h. Potency, µM (highest dose often 46.1 µM), for inactives: at the top dose ratio change, negative = inhibition, hits mostly inhibitors. 200,000 tested, 0.01% active; active = well fitted inhibition curve with a large enough effect in the signal ratio, with a control signal flat, not every such curve was filed as active; inconclusive = small, poorly fitted or top-dose-only effect, or effect the other way, or a change in a side signal; the % refers to the signal ratio; also: % is scaled to controls: 0 for no effect and ±100 for the full control effect
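Read-out is the ratio of GFP to DsRed2 object intensity, acquired by 488 nm laser-scanning cytometry on HeLa lamin A-EGFP minigene reporter cells. Compound incubation 48 hrs at 37 °C in Opti-MEM with 2% FBS; DMSO 0.5% final.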
HTT ATP protect = qHTS Multiplex Assay to Identify Dual Action Probes in a Cell Model of Huntington: Cytoprotection (ATP); Potency, µM (series often up to 56.4 µM), inactives show cytoprotection (ATP increase), most hits filed as activators; 230,000 tested, 0.14% active; AID 1471, 2008; PC12 HTT-Q103 induced, cytoprotection, ATP luminescence, 40 h; also: % of control where 0% means no effect; nearly all actives have a fitted effect of over 45% in size
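Compounds added alongside 100 nM tebufenozide, which induces toxic Q103 huntingtin exon 1-GFP in stable PC12 cells; surviving cells quantified by luminescent ATP measurement. Medium: phenol red-free DMEM, 5% equine and 5% calf serum.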
KinaseGlo FLuc = Counterscreen for Luciferase (Kinase-Glo TM) Inhibition. Kinase-Glo luciferase, ATP luminescence, 8 min. Potency, µM (series often up to 38.3 µM), for inactives: top-dose activity change, negative = inhibition, usual class: inhibitors. 200,000 tested, 0.28% active. AID 1379, 2008; also: % is scaled to controls: 0 for no effect and ±100 for the full control effect; nearly all actives have a fitted effect of over 60% in size
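Recombinant Kinase-Glo luciferase, 10 uM ATP (linear range), luciferin; imidazole pH 7.2 / KCl / MgCl2 / Tween / BSA buffer; 8 min RT; luminescence.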
HPGD block = qHTS Assay for Inhibitors of HPGD (15-Hydroxyprostaglandin Dehydrogenase) | 150,000 tested, 4.3% active | 15-hydroxyprostaglandin dehydrogenase [NAD(+)] (Homo sapiens), P15428 | Potency, µM, inactives show top-dose activity change, negative = inhibition, most hits filed as inhibitors | purified HPGD, NADH fluorescence kinetic, PGE2 substrate | AID 894, 2007; active = well fitted inhibition curve with a large enough effect, not every such curve was filed as active; inconclusive = small, poorly fitted or top-dose-only effect, or another doubt; inactive = no such curve, though single readings can be large or run the other way; also: % is scaled to controls: 0 for no effect and ±100 for the full control effect
Target sequence (P15428 whole entry, looked up): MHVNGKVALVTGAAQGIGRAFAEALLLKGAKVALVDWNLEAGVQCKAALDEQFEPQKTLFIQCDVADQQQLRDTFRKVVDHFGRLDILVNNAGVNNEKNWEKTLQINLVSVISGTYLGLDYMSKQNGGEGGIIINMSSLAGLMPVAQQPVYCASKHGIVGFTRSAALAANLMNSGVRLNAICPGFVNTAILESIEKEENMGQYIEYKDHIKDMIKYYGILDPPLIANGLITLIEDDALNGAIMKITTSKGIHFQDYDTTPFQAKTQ
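NADH formation kinetics: reaction with 30 uM PGE2 and 1 mM NAD+ (final), 20 nM enzyme, Tris-HCl pH 8 with Tween 20, after 15 min compound preincubation at room temperature. Fluorescence change, last versus first of five reads.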
ALDH1A1 block = qHTS Assay for Inhibitors of Aldehyde Dehydrogenase 1 (ALDH1A1); Purified ALDH1A1, NADH fluorescence, propionaldehyde substrate; Potency, µM (titrated, usually from 75.3 µM), inactives show at the highest dose activity, negative = inhibition, most hits filed as inhibitors; 220,000 tested, 7.3% active; active = well fitted inhibition curve with a large enough effect, not every such curve was filed as active; inconclusive = small, poorly fitted or top-dose-only effect, or another doubt; inactive = no such curve, though single readings can be large or run the other way;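 also: plate controls were no enzyme wells and a reference inhibitor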
Target sequence (P00352 whole entry, looked up): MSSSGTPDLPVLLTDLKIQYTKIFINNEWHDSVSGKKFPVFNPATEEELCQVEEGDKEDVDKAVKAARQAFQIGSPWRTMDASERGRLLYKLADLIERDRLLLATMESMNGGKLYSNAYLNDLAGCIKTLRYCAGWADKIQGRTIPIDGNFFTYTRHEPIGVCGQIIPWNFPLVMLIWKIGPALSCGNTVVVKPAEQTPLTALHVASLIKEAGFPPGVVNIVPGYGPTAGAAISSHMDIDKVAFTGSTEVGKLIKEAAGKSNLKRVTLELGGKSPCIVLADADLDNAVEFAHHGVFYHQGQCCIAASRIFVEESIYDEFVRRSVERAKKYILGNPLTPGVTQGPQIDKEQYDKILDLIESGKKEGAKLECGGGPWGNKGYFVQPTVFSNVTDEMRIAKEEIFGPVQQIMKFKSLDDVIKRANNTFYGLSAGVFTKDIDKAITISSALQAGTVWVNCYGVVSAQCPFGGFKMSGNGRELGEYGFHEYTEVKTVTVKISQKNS
HttQ103 aggreg = qHTS Multiplex Assay to Identify Dual Action Probes in a Cell Model of Huntington: Aggregate Formation (GFP). 220,000 tested, 1.1% active. Potency, µM (highest dose often 46.1 µM), without a hit: at the top dose activity change, negative = inhibition, usual class: inhibitors. PC12 HttQ103-GFP aggregates, Acumen cytometry, 40 h; also: % is scaled to controls: 0 for no effect and ±100 for the full control effect; nearly all actives have a fitted effect of over 60% in size
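Read-out: GFP aggregate count by laser scanning cytometer (488 nm excitation, 500-530 nm emission, 1–25 µm objects >6 SD above background). Cells: PC12, inducible HTTex1-Q103-GFP, 100 nM tebufenozide; compounds titrated.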
An asterisk follows results filed as active; u = inconclusive; x = no result shown; [ ] = dose if it differs, or a comment. Unless noted, calls follow the shape of the dose curve; as a rule, active = well fitted curve in the direction sought with a large enough effect; inconclusive = small, poorly fitted or top-dose-only effect, or another doubt; inactive = no such curve, though single readings can be large; an effect the other way counts as inactive or inconclusive. Potency is read from the fitted curve at half-maximal effect.

SMILES	Lamin A splicing	HTT ATP protect	KinaseGlo FLuc	HPGD block	ALDH1A1 block	HttQ103 aggreg
c1ccc(CNc2ncnc3c2oc2ccccc23)nc1	10.6%	-10.0%	-3.1%	-16.4%	1.7%	-19.7%
COc1ccc(OCCNC(=O)C(c2ccccc2)c2ccccc2)cc1	0.5%	-4.8%	-0.6%	-19.0%	u	-21.6%
CCC(C(=O)Nc1nc(C)c(C(=O)OC)s1)c1ccccc1 (centres undefined)	12.8%[46 µM]	-30.5%[1.9 µM]	0.5%	x	-4.3%	-7.0%[9.22 µM]
COc1ccc(NC(=O)CSc2nnc(NC(=O)Nc3ccccc3)s2)c(OC)c1	12.8%[46 µM]	x	x	x	x	x
COc1cc2c(cc1OC)C(c1ccc(-c3cc(Cl)ccc3Cl)o1)=NCC2	u	-52.0%[10 µM]	1.6%	15.8µM*	u	4.7%
Fc1ccc(F)c(C2=NNC(=Nc3ccccc3F)SC2)c1	u	x	-17.4%	15.8µM*	15.8µM*	7.7%
CCOc1ccc(CCNC(=O)Cc2nn[nH]n2)cc1OCC	-4.5%	-16.4%	3.1%	4.7%	11.9%	-12.4%
C=CCn1c(SCC(=O)NC2CCCCC2)nc2ccccc2c1=O	-1.2%[46 µM]	-6.8%[10 µM]	1.3%	x	-3.9%	14.4%
N#CC(C#N)=C1C=CC=CN1/C(=C\c1ccco1)C(=O)c1ccc(Cl)cc1	u	u	2.9%	20µM*	-7.4%	3.55µM*
O=[N+]([O-])c1ccc(-n2nnnc2CN2CCCCC2)cc1	x	-22.6%[10 µM]	-1.0%	x	20µM*	-26.3%[9.22 µM]
Cc1nnc(SCc2cc([N+](=O)[O-])cc3c2OCOC3)[nH]c1=O	x	-1.6%[10 µM]	x	x	u	-2.8%[9.22 µM]
Cn1cccc1CC(=O)NNC(=S)Nc1ccc(Cl)cc1Cl	-14.3%	21.1%[10 µM]	-0.2%	11.2µM*	10µM*	21.5%
CCN(CC)S(=O)(=O)c1ccc(C(=O)NCCc2cc3c(OC)ccc(OC)c3[nH]c2=O)cc1	2.3%	-41.1%	2.0%	-4.8%	u	9.0%
CC(C)(C)c1cc(Cc2ccccc2)[nH]n1	4.8%	2.1%	0.7%	20µM*	3.3%	4.1%
[O-]/[N+](=C\c1ccncc1)c1ccc(Br)cc1	-0.4%	-13.7%	-3.2%	u	1.12µM*	1.7%
CC(=Nc1ccc2c(c1)nc(CO)n2C)C1=C(O)CC(C)(C)CC1=O	1.3%	2.6%[10 µM]	-3.5%	3.55µM*	u	13.1%
COc1ccc(/C=C2/SC(=O)NC2=O)cc1	23.2%[46 µM]	3.3%[10 µM]	0.9%	x	-6.5%	3.9%[9.22 µM]
N#Cc1c(NC(=O)CCCC(=O)O)sc2c1CCCCC2	5.3%	-11.5%[10 µM]	-3.0%	-22.3%	u	5.9%
Cc1ccc(O)c(C(=O)c2cnc3c(c2)COc2ccc(C)cc2-3)c1	u	22.2%[1.9 µM]	-0.5%	17.8µM*	-4.1%	u
Cc1ccc(N(CC(=O)NCC2CCCO2)S(C)(=O)=O)cc1Cl (centres undefined)	9.1%	0.2%[10 µM]	-2.2%	-12.6%	13.8%	-5.7%
O=C(N/N=C/c1ccc(N2CCOCC2)s1)c1ccccc1Br	u	-28.7%	-1.5%	x	14.1µM*	-0.9%
Cc1cccc(Nc2nnc(C)c(=O)n2N)c1	-9.7%	17.9%[10 µM]	2.1%	-10.0%	11.0%	-12.6%
Oc1c(C(Nc2cccc(C(F)(F)F)c2)c2cccnc2)ccc2cccnc12 (centres undefined)	-10.9%	11.3%[10 µM]	-2.5%	-8.8%	20µM*	u
O=C(NNc1cc(C(F)(F)F)nc2ccccc12)Nc1cccc(Cl)c1	x	14.8%[10 µM]	x	x	x	11.8%[9.22 µM]
COc1ccc(CNC(=O)c2ccc3c(=O)n(CCCN4CCCC4=O)c(=S)[nH]c3c2)cc1	-9.2%[46 µM]	-25.1%	-1.8%	x	28.2µM*	-11.4%
SMILES	Lamin A splicing	HTT ATP protect	KinaseGlo FLuc	HPGD block	ALDH1A1 block	HttQ103 aggreg
O=C(/C=C/c1cccc(F)c1)c1ccc(N2CCOCC2)cc1	x	-10.7%[10 µM]	x	x	12.6µM*	18.7%[9.22 µM]
O=C(/C=C/c1ccc(S(=O)(=O)NCc2ccco2)cc1)NCc1ccccc1Cl	5.4%	2.0%[10 µM]	x	x	28.2µM*	13.7%[9.22 µM]
COC(=O)c1cc(NC(=S)NCc2ccc(Cl)cc2)cc(C(=O)OC)c1	u	-1.6%[10 µM]	2.7%	-25.3%	11.2µM*	-5.5%
Cc1cc(C)c2c(c1)cc(C)c1nnc(SCC(=O)Nc3ccc(S(=O)(=O)N4CCCCC4)cc3)n12	u	17.0%[10 µM]	-1.1%	-6.8%	20µM*	-6.5%
CC1=Nc2ccccc2N=C(NC(=O)CSC(=S)N2CCCCC2)C1c1ccccc1 (centres undefined)	x	16.5%[10 µM]	x	x	x	2.3%[9.22 µM]
O=C(NCc1ccc(Cl)cc1)c1ccc(Cl)cc1[N+](=O)[O-]	-0.6%	-5.7%	2.0%	15.8µM*	6.0%	17.8%
CC(NC(=O)CN1CCN(c2ncccn2)CC1)c1ccc(F)cc1 (centres undefined)	-0.7%	2.0%	0.0%	1.7%	8.0%	-9.4%
COc1cc2c(cc1OC)C(COc1ccc3c(C)cc(=O)oc3c1)N(C(=O)c1ccco1)CC2 (centres undefined)	-1.1%	-7.3%[10 µM]	2.6%	u	u	9.9%
CC(=O)Nc1ccc(N=Nc2c(C)[nH]n(C(N)=S)c2=O)cc1	x	u	1.4%	x	u	-4.9%
CCc1ccc(C2C(C(C)=O)=C(C(=O)OC)Nc3nnnn32)cc1 (centres undefined)	-6.5%	16.1%[10 µM]	3.2%	-15.7%	8.3%	-21.4%
Cc1cccc(-c2c3c(=O)n(C)c(=O)n(C)c3cn2C(C)(C)C)c1	6.1%	-3.6%	-1.8%	-7.4%	u	13.3%
CC(C)C1CC(CCNCc2ccc3c(c2)OCO3)(c2ccccc2)CCO1 (centres undefined)	x	-25.0%[10 µM]	x	x	x	-19.2%[9.22 µM]
Cc1cc(SCC(=O)OCC(=O)N2CCN(C(=O)c3ccco3)CC2)c(C)cc1Br	7.7%	-25.7%[10 µM]	-1.9%	-12.7%	31.6µM*	-11.8%
O=C(c1ccco1)N1CCN(c2nnc(-c3ccccc3)c3ccccc23)CC1	3.5%	-11.7%	2.5%	-6.3%	25.1µM*	11.0%[9.22 µM]
CC(=O)n1cc([C@H]2C=C(C(=O)O)O[C@@H](OCCCCO)C2)c2ccccc21	x	17.1%[10 µM]	x	x	u	8.3%[9.22 µM]
O=C(NC1CCCC1)C1CCC(CNS(=O)(=O)c2cccs2)CC1 (centres undefined)	-8.2%	x	-2.2%	22.4µM*	22.4µM*	9.0%
CN(c1ccc(C(=O)Nc2ccccc2C(=O)N2CCCC2)cc1)S(C)(=O)=O	13.5%	-14.3%[0.074 µM]	-0.8%	-16.6%	7.2%	4.3%

From PubChem BioAssay
